From PubChem
hcDAF12 agonist – H. contortus DAF-12 activation, primary screen; HEK293 hcDAF-12 lit1-tk-luc reporter, luminescence; 0% DMSO, 100% Δ7-dafachronic acid; activation, % at 6.8 µM; hit rate 1.4% among 370,000; AID 652067;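 active = activation above the mean of all tested compounds plus 3 SD, cut at about 5.5% in these data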;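 also: 100% = response to 3 µM Δ7-dafachronic acid high control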
DAX1 inh-1 – inhibits human nuclear receptor DAX1. hit rate 0.99% among 340,000. P51843. HEK293 Gal4-DAX1 luciferase reporter, luminescence. AID 504766. inhibition, % at 6.75 µM;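 active = inhibition above the mean over all tested compounds plus 3 SD, cut at about 4.2% in these data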;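 also: 0% = DAX1-transfected cells with DMSO and 100% = empty-vector control cells with DMSO; inhibition shows as a rise in luminescence from relieved DAX1 repression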
AHR act – activators of human aryl hydrocarbon receptor; AHR-responsive luciferase reporter cells, luminescence; activation, % at 5 µM; hit rate 2.5% among 320,000; in the data active = activation above about 47%;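 also: 0% = vehicle wells and 100% = reference agonist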
DAX1 inh-2 – blocks DAX1 repression of SF-1 activated StAR promoter | HEK293T StAR-luciferase reporter, SF-1/DAX-1 repression relief | inhibition, % at 6.8 µM | hit rate 1.1% among 370,000 | AID 652010;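 active = inhibition above the mean over all tested compounds plus 3 SD, cut at about 3.6% in these data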;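 also: 0% = DAX-1 cells with DMSO and 100% = cells lacking DAX-1 with DMSO; higher inhibition means more luminescence from relief of DAX-1 repression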
ssDAF12 agonist – activates DAF-12 receptor from parasite S. stercoralis | AID 652126 | activation, % at 6.8 µM | HEK293 ssDAF-12/GRIP1 lit1-tk-luc reporter, luminescence; % of 3 µM dafachronic acid response | hit rate 1% among 370,000;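 active = activation above the mean over all tested compounds plus 3 SD, cut at about 0.9% in these data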;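 also: 0% = DMSO-only wells and 100% = 3 µM delta7-dafachronic acid wells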
hgDAF-12 ag – hgDAF-12 agonism, primary luciferase screen; HEK293 GAL4-hgDAF12 UAS-luciferase reporter, agonist luminescence; normalized to butyrate control; activation, % at 6.8 µM; hit rate 1.8% among 370,000;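 active = activation above a cutoff set at the mean of all screened compounds plus 3 SD, cut at about 10% in these data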;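 also: 0% = DMSO wells and 100% = sodium butyrate wells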
Numbers without * were called inactive; / = no result shown. Only some compounds are listed: those with a hit (about 5.7% of all), similar ones and a draw of the others.

SMILES	hcDAF12 agonist	DAX1 inh-1	AHR act	DAX1 inh-2	ssDAF12 agonist	hgDAF-12 ag
COc1ccc(OC)c(-c2nnc(SCC(=O)N3CCCC3)o2)c1	-1	4.9*	6	0	-1	-3
CCOc1ccc(-n2c(SCC(=O)c3ccc4ccccc4c3)nnc2-c2ccco2)cc1	-2	/	/	-1	-2	1
Cc1cc(C)nc(N2CCCC(C(=O)Nc3ccc4c(c3)OCO4)C2)n1 (centres undefined)	-1	1	49*	0	-1	0
CCn1c(=O)c2cc(C(=O)NCC(OC)OC)sc2c2ccccc21	-2	6.2*	-3	0	-1	-2
COc1ccccc1NC(=O)c1cc2ccc(O)cc2o/c1=N\O	-1	1	-1	-1	-1	1
COCCCn1c(=O)c2sccc2n(Cc2ccc(C)cc2)c1=O	-1	0	0	0	1.0*	-2
Nc1ccc2oc(-c3ccccn3)nc2c1	2	2	0	1	-1	5
N/C(=N\OC(=O)c1ccc(F)cc1)c1ccccc1	2	1	60*	1	-1	4
CCC1=C(c2ccc(OC)cc2)CCC(C(=O)O)C1C (centres undefined)	-1	0	/	0	61*	0
Cn1c(SCc2nn[nH]n2)nc2c1c(=O)n(Cc1ccccc1Cl)c(=O)n2C	1	0	1	0	-1	0
CC(C)NC(=S)N/N=C/c1c[nH]c2ccccc12	4	1	129*	0	-1	7
O=C(N/N=C/c1ccccc1O)c1cccc(C(F)(F)F)c1	-3	-2	8	-3	-2	-7
CCOc1ccc(S(=O)(=O)N2CCCC(C(=O)N3CCOCC3)C2)cc1C (centres undefined)	-1	0	0	-2	-1	0
COc1ccc(NC(=S)Nc2ccccc2)cc1	-2	-1	1	0	0	2
CC(=O)Nc1sc2c(c1-c1nc(-c3ccccc3)cs1)CCN(C(C)C)C2	6.3*	/	/	/	0	6
COc1ccccc1N1CCN(C(=O)c2ccc(N(C)S(=O)(=O)c3ccccc3)cc2)CC1	-3	-1	4	0	-1	0
COc1cc(C(=O)NCCC2=CCCCC2)cc(OC)c1OC	-2	1	1	0	-2	-2
COc1ccc(C)cc1NC(=O)Nc1cnccn1	0	2	57*	0	-1	1
COc1ccc(-c2nc(CC(=O)O)cs2)cc1	-1	2	2	-1	-1	0
Cc1cccc2nc(CSc3ccc(Cl)cc3)cn12	2	2	2	4.2*	-1	12*
O=C1COc2ccc(C(=O)COC(=O)c3ccc4ccccc4n3)cc2N1	4	1	12	-1	0.9*	2
Cc1cn(-c2cc(NC(=O)c3ccc(C)c(NC(=O)c4cccc(-c5cn[nH]c(=O)c5)c4)c3)cc(C(F)(F)F)c2)cn1	/	1	0	/	/	/
NC(=O)c1nsc(C(=O)N(CC(=O)NCc2ccccc2)c2ccc(F)cc2)c1N	-1	1	-1	0	-2	1
O=C(CN(Cc1ccccc1F)C(=O)Cn1nnc(-c2cccs2)n1)NC1CCCCC1	-1	-1	3	-1	-1	-1
COc1ccc(NC(=S)N/N=C/c2ccc(F)cc2)cc1OC	0	0	20	2	-1	11*
SMILES	hcDAF12 agonist	DAX1 inh-1	AHR act	DAX1 inh-2	ssDAF12 agonist	hgDAF-12 ag
O=C(Nc1ccc(S(=O)(=O)Nc2ncccn2)cc1)c1ccc2ncsc2c1	-3	1	-2	-1	-2	-6
O=C(N/N=C/c1cccc(O)c1)c1csc2ccccc12	-1	2	8	0	-1	2
Cc1ccc(NC(=O)Nc2ccccc2CC[N+](=O)[O-])cc1	5.8*	/	15	0	0	6
O=C(Nc1ccc(-c2cn3ccccc3n2)cc1)c1cccs1	1	1	-4	4	0	12*
COC(=O)[C@]12C[C@H](CC(=O)NCCCCc3ccccc3)C(=O)N(Cc3ccco3)C1=C[C@H](C(C)(C)C)O[C@@H]2C	0	/	/	-1	-2	-4
Cc1cccn2c(=O)c(/C=C(\C#N)S(=O)(=O)c3ccccc3)c(Oc3ccc(Cl)cc3)nc12	-1	0	5	0	-1	1
CC(C)N(c1cc(=O)nc2ccccn12)C(C)C	2	/	/	0	-1	0
O=C(CSc1nnc(Cc2cc(=O)[nH]c(=O)[nH]2)n1-c1ccc(F)cc1)N1CCCCC1	-1	7.9*	1	0	0	6
COc1ccc(OC)c(C(C)NC(=O)c2ccc(Br)cc2)c1 (centres undefined)	0	8.4*	3	0	-2	0
Cc1ccccc1OCCCC(=O)Nc1nccs1	-3	1	1	-2	-1	-3
CCOc1ccccc1NC(=O)NCCCCc1ccccc1	-2	0	16	-1	-2	1
O=C(c1ccc(Cl)nc1)N1CCN(S(=O)(=O)c2ccc(Cl)cc2)CC1	-2	1	-1	0	-1	-1
O=C(NCc1ccccc1F)c1ccc2ccccc2n1	1	1	2	0	-1	1
CCN(CC)S(=O)(=O)c1ccc2c(c1)N(CC(=O)Nc1cccnc1Cl)C(=O)CO2	1	1	1	0	-2	-2
O=C(Nc1ccc(F)cc1)NC1CCCCCCC1	0	0	/	4	-1	12*
Cc1cc(C)nc(Nc2n[nH]c(-c3ccc(C(C)(C)C)cc3)n2)n1	-1	-1	4	-1	-1	0
O=C(O)c1[nH]c2ccccc2c1C=NCc1ccccc1Cl	2	4.9*	6	0	0	-1
O=C(Nc1ccc(F)c(Cl)c1)c1ccccc1	1	1	56*	-1	-1	3
CCOc1ccc2nc(NC(=O)CN3CCN(CC)CC3)sc2c1	0	0	/	0	-1	4
CCCn1nnc(NC(=O)c2cc3ccccc3o2)n1	4	5.7*	7	3	-1	9
CC1(Oc2ccc3ccccc3c2)CCN(Cc2ccc(OC(F)(F)F)cc2)C1 (centres undefined)	0	/	/	1	-2	0
COc1ccc(Nc2cc(C)nc3c(C)cccc23)cc1OC	2	3	68*	0	-2	-1
